Compound activity from PubChem BioAssay.
TDP-43 yeast inh = TDP-43 toxicity inhibition in yeast | TDP-43 expressing yeast growth rescue, BacTiter-Glo, 24 h | Potency, µM (titrated, usually from 46.1 µM), for the others: at the top dose growth rescue (activation), actives largely listed as activators | 410,000 tested, 1.8% active | AID 652104; note: % of control where 0% means no effect; nearly all actives have a fitted effect of over 50% in size
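Yeast cells expressing TDP-43 under galactose induction are exposed to compounds for 24 hr at 30 deg C. BacTiter-Glo luminescence measures growth, so protective compounds score as activators.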
aSyn rescue = inhibitors of alpha-synuclein toxicity in yeast; Yeast expressing alpha-synuclein, growth rescue, BacTiter-Glo, 24 h; Potency, µM (highest dose often 46.1 µM), for inactives: top-dose growth rescue (activation), hits mostly activators; 370,000 tested, 0.14% active; AID 652106; note: % of control where 0% means no effect; nearly all actives have a fitted effect of over 65% in size
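Rescue of yeast growth: cells expressing toxic alpha-synuclein, induced in galactose at OD600 0.02, incubated with compound 24 h at 30 C. ATP luminescence quantified growth; inhibitors of toxicity appear as activators.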
Abeta yeast res = A-beta toxicity reversal in yeast; 410,000 tested, 0.063% active; yeast expressing A-beta42, growth rescue, OD600, 48 h; response scale: 0% DMSO, 100% iron-clioquinol control; Potency, µM (doses to about 46.1 µM), actives largely listed as activators; note: nearly all actives have a fitted effect of over 55% in size
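Yeast A-beta toxicity model in growth medium with pinned compounds, 48 h at 30 C; growth read as absorbance at 600 nm. Normalized to FeCl3/clioquinol equimolar mix (positive) and DMSO (negative).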
FUS suppressor = rescues growth of FUS-expressing yeast | S. cerevisiae FUS-expressing, growth rescue, OD600, 24 h | AID 1347120 | 390,000 tested, 0.24% active | Potency, µM (doses to about 76.6 µM), most hits filed as activators;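 note: plate controls were DMSO vehicle for no effect and reference control for full effect; nearly all actives have a fitted effect of over 55% in size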
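Restored growth of FUS-toxic S. cerevisiae, read as 600 nm absorbance after 24 h at 30C in galactose medium (starting OD 0.005). Controls CP55940 and DMSO.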
Mito fusion act = mitochondrial division inhibition or fusion activation. AID 485298. S. cerevisiae fusion-defective mutant growth rescue, CellTiterGlo 48 h. Potency, µM (titrated, usually from 46.1 µM), inactives show at the top dose growth rescue (activation), most hits filed as activators. 320,000 tested, 0.23% active; note: % of control where 0% means no effect; nearly all actives have a fitted effect of over 45% in size
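Luminescent cell viability in 1536-well qHTS format served as the measure of rescued growth in ts fusion-mutant S. cerevisiae cultured on non-fermentable YPEG for 48 hours at 37C.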
Numbers without * were called inactive; i = inactive; ? = inconclusive; · = no result shown; ! = a repeat was not active; [ ] = another dose, or the depositor's remark. The list is not random: actives were taken first. Their share in the collection is about 2.2%. Calls come from the whole dose curve; as a rule, active = well fitted curve in the direction sought with a large enough effect; inconclusive = small, poorly fitted or top-dose-only effect, or another doubt; inactive = no such curve, though single readings can be large; an effect the other way counts as inactive or inconclusive. Potency is the fitted concentration of half-maximal effect.

SMILES | TDP-43 yeast inh | aSyn rescue | Abeta yeast res | FUS suppressor | Mito fusion act
O=C(Nc1ccccc1C(=O)Nc1ccc(Br)cn1)c1ccccc1Cl | 20µM* | 2%[1.84 µM] | i | i | ?
Cc1cc(Cl)ccc1OCC(=O)NC(=S)Nc1ccccc1N1CCOCC1 | -26% | 3% | i | i | -1%
CCCCC(=O)Nc1nc2ccc(C(=O)OC)cc2s1 | 1% | -3% | i | i | 12%
Cc1cccc(N2CCN(C(=O)C3CCN(c4ncnc5c4nc4n5CCCCC4)CC3)CC2)c1C | ? | 10% | i | 32µM*! | -10%
CCCCn1c(N)c(N(CCOC)C(=O)c2oc3ccc(Br)cc3c2C)c(=O)[nH]c1=O | 2% | -3% | i | 16µM* | ·
COc1ccc(-c2nc3c4ccccc4ccn3c2Cc2ccccc2)cc1OC | 0% | 9% | i | i | ·
Cc1ccc2ccc3ccc(C)nc3c2n1 | 4.5µM* | -20% | i | i | -6%
Cn1c(-c2nonc2N)nc2ccccc21 | ? | 15% | i | i | -2%
COc1ccc(CNC(=O)c2sc(=O)n(Cc3ccccc3OC)c2C)cc1 | 25µM* | 9% | i | i | ·
CC1C/C(=C/c2ccncc2)C(=O)/C(=C/c2ccncc2)C1 (stereo not given) | ? | 15% | i | i | 3%
CNc1ccccc1C(C)(C)c1cc(-c2cccc([N+](=O)[O-])c2)no1 | 28% | 8% | 11µM* | i | -9%
Cn1ccc2c(-c3ccc(C(=O)O)cc3)cc3c(c21)C1CCC3C1 (stereo not given) | 28µM* | -2% | i | i | ·
COc1ccc(C(Nc2ccccn2)c2c(NC(=O)c3ccco3)sc(C)c2C)cc1 (stereo not given) | 16% | 1% | i | i | 13µM*
O=C(NCc1nc2ccccc2[nH]1)C1=C[C@@H](c2ccc(C(F)(F)F)cc2)C[C@@H](OCc2ccc(CO)cc2)O1 | 3% | -3% | i | 32µM* | ·
CC(=O)Nc1ccc(S(=O)(=O)N(CC(=O)O)Cc2ccccc2)cc1 | 2% | 2% | i | i | 8%
Cc1cc(C)c2c(CN3CCCCC3)cc(=O)oc2c1 | -11% | -8% | i | i | -10%
CCCCCCCCN1C(=O)[C@H](CC(=O)N2CCN(C(=O)OCC)CC2)C[C@@]2(C(=O)OC)CC(C)(C)CC=C12 | -80% | -49% | i | ? | ·
CCCCN(C)CCCNC(=O)c1cc(=O)[nH]c2ccc(S(=O)(=O)N3CCCCC3C)cc12 (stereo not given) | -3% | -4% | i | i | 35µM*
COC(=O)c1ccc2nc(-c3ccccc3)c(Cc3ccsc3)n2c1 | 19% | -9% | i | i | ·
COc1cc(NC(=O)C2CCCN(S(=O)(=O)c3cccs3)C2)cc(OC)c1 (stereo not given) | · | · | · | i | ·
O=C(NC1CCCCN(Cc2ccc(Cl)cc2)C1=O)c1cccs1 (stereo not given) | · | · | · | i | ·
O=[N+]([O-])c1ccc(-c2nc(-c3cccs3)c(-c3cccs3)[nH]2)cc1 | 3.2µM* | -12% | i | i | -2%
Cc1nc2scc(C)n2c(=O)c1S(=O)(=O)Nc1ccc(N2CCN(S(C)(=O)=O)CC2)cc1 | 16µM* | ? | ? | i | -46%
COC(=O)[C@]1(CNC(C)=O)CC(=O)N(Cc2ccc(Cl)cc2)[C@@H]1c1ccc(OC)cc1 | · | · | · | i | ·
CCCCN(C)C(=O)c1oc(=O)c2ccccc2c1-c1ccc(C)cc1 | · | · | · | i | ·
SMILES | TDP-43 yeast inh | aSyn rescue | Abeta yeast res | FUS suppressor | Mito fusion act
Nc1ncnc2c1nc(Cl)n2[C@@H]1O[C@H](CO)[C@@H](O)[C@@H]1O | · | 5% | · | · | ·
CCCCCOc1ccc(C(=O)CCC(=O)Nc2ccc(NC(C)=O)cc2)cc1 | 17% | 0% | i | i | 3%
COc1cc(S(=O)(=O)O)c(C)cc1N=Nc1c(O)ccc2cc(S(=O)(=O)O)ccc12 | · | -25% | · | · | ·
COc1ccc(C(O)c2ncc(-c3ccccc3C)[nH]2)cc1 (stereo not given) | 28% | -4% | i | i | ·
C[C@@H](c1ccccc1)N1C[C@@H](COCc2ccccc2)Oc2cc(N3CCC[C@H]3C(N)=O)ccc2S1(=O)=O | 14% | -3% | i | 22µM* | ·
O=C(NCc1c(O)ccc2ccccc12)c1ccccc1 | 20µM* | 7% | ? | i | 9%
CSc1ccccc1NC(=O)C1CC(c2ccccc2Cl)=NO1 (stereo not given) | 18% | -14% | i | i | -1%
COc1ccc(-c2onc(C)c2-c2cscn2)c(O)c1 | 8% | -8% | i | i | 1%
CC(=O)c1ccc(Oc2ccc(C(C)=O)cc2)cc1 | 22µM* | 0% | i | i | 2%
